Results: PubChem BioAssay (EPA / NIEHS)
“And” between values parts separate entries of the source, which are not always exact repeats. Identical values can stand only once. Records with an inconclusive call do not appear. The source holds several records for some structures; these can differ, active in one and inactive in another. The source made the active and inactive calls. Rule for the calls, unless noted: active = hit-call score of the fitted dose curve at least 0.9, where 1 is the maximum; inactive = score below 0.9.

Legend:
[1] = target: Bile acid receptor (Homo sapiens) (UniProt Q96RI1); test: ATG_FXR_TRANS: Attagene TRANS-FACTORIAL HepG2 Assay for Farnesoid X Receptor (FXR) (AID 2282979; active = hit-call score of the fitted dose curve at least 0.9, where 1 is the maximum;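 note: hits raise reporter mRNA above DMSO so AC50 marks FXR activation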); settings: HepG2 Attagene TRANS FXR-GAL4 reporter transcription
Chain of Bile acid receptor (Homo sapiens) (Q96RI1 whole entry, looked up, the tested form may be a part): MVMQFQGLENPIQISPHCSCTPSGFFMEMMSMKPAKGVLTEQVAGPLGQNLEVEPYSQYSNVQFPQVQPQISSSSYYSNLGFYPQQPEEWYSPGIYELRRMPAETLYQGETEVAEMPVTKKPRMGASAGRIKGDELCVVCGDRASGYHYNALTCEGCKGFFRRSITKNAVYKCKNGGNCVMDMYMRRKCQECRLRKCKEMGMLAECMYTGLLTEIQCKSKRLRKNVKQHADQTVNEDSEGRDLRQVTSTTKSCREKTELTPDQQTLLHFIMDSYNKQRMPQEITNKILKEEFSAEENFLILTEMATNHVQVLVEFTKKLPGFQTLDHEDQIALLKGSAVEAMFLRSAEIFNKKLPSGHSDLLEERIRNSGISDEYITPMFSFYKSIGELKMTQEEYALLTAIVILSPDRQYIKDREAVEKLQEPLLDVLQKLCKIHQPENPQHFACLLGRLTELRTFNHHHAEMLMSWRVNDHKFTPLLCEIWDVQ
In short: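 Transient transfection of HepG2 with multiplexed GAL4-UAS reporter units; exogenous FXR-GAL4 chimera. Dose 24 h → TriZol RNA → oligo(dT) RT → PCR, 6-FAM primer extension, HpaI cut → CE. Gain vs DMSO.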

[2] = target: Oxysterols receptor LXR-alpha (Homo sapiens) (UniProt Q13133); test: ATG_LXRa_TRANS: Attagene TRANS-FACTORIAL HepG2 Assay for human Liver X Receptor alpha (LXRa) (AID 2282980; active = hit-call score of the fitted dose curve at least 0.9, where 1 is the maximum); settings: HepG2 Attagene TRANS reporter, LXRa transactivation
Chain of Oxysterols receptor LXR-alpha (Homo sapiens) (Q13133 whole entry, looked up, the tested form may be a part): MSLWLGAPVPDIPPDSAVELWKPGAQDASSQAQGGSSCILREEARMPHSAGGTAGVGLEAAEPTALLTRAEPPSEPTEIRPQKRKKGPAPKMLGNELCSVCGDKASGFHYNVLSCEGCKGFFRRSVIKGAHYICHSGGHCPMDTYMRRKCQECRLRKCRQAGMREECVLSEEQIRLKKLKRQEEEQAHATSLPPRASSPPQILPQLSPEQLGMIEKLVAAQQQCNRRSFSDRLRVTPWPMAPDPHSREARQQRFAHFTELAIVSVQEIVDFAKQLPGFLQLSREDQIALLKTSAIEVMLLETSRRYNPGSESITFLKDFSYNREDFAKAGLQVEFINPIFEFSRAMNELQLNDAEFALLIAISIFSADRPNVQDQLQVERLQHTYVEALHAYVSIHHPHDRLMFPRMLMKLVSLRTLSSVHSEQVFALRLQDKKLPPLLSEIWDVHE
In short: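 Transfect HepG2 with GAL4-UAS multiplex reporter constructs (TRANS format, chimeric receptor-GAL4); treat 24 h; extract RNA, reverse-transcribe, PCR-amplify, FAM-label, HpaI-digest; resolve fragments by capillary electrophoresis. Upward response vs DMSO.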

[3] = target: Hepatocyte nuclear factor 4-alpha (Homo sapiens) (UniProt P41235); test: ATG_HNF4a_TRANS: Attagene TRANS-FACTORIAL HepG2 Assay for human Hepatocyte Nuclear Factor 4 alpha (HNF4a) (AID 2282982; active = hit-call score of the fitted dose curve at least 0.9, where 1 is the maximum); settings: HepG2 HNF4a transactivation reporter, mRNA readout
Chain of Hepatocyte nuclear factor 4-alpha (Homo sapiens) (P41235 whole entry, looked up, the tested form may be a part): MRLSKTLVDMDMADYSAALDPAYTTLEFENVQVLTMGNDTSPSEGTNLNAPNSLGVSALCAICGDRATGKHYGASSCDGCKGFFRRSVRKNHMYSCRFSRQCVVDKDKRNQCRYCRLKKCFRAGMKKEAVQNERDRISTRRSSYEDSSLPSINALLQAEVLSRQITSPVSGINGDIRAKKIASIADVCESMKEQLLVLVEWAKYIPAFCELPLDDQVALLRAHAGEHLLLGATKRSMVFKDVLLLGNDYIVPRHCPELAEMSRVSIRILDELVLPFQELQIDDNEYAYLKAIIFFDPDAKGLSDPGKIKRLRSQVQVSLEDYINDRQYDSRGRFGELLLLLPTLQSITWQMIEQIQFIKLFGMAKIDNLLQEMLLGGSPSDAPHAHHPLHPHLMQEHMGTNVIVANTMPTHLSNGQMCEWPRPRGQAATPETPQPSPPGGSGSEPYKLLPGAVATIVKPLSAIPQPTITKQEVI
In short: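 Readout is fluorescent reporter-transcript fragments resolved by capillary electrophoresis after RT-PCR from HepG2 cells dosed for 24 h. Cells carried transfected GAL4-UAS reporter constructs measuring exogenous NR-GAL4 chimera activity; DMSO served as baseline.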

[4] = ATG_M_06_TRANS: Attagene TRANS-FACTORIAL HepG2 Assay for M06 Transcription Factor (Internal Marker) (AID 2282983; active = hit-call score of the fitted dose curve at least 0.9, where 1 is the maximum;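 note: reporter transcript level by RT-PCR then capillary electrophoresis fluorescence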); settings: HepG2 Attagene TRANS M06 internal marker reporter
In short: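 Transfect HepG2 with MRTUs → dose compounds 24 h → isolate RNA, oligo(dT) RT → PCR with reporter primers → 6-FAM primer extension → HpaI digest → CE fragment analysis. Positive direction vs DMSO.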

[5] = ATG_M_32_TRANS: Attagene TRANS-FACTORIAL HepG2 Assay for M32 Transcription Factor (Internal Marker) (AID 2282984; active = hit-call score of the fitted dose curve at least 0.9, where 1 is the maximum;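 note: transcript level of a background control reporter unit measured by RT-PCR and capillary electrophoresis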); settings: HepG2 Attagene TRANS M32 internal marker reporter
In short: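 Measures reporter mRNA induction in human HepG2 liver cells after 24 h chemical treatment. Transcripts from transiently transfected GAL4-UAS reporter units are amplified, fluorescently labelled and sized by capillary electrophoresis; gain of signal relative to DMSO.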

[6] = target: Nuclear receptor subfamily 4 group A member 2 (Homo sapiens) (UniProt P43354); test: ATG_NURR1_TRANS: Attagene TRANS-FACTORIAL HepG2 Assay for human Nuclear Receptor Related Protein 1 (NURR1) (AID 2282985; active = hit-call score of the fitted dose curve at least 0.9, where 1 is the maximum); settings: HepG2 Attagene TRANS reporter, mRNA readout
Chain of Nuclear receptor subfamily 4 group A member 2 (Homo sapiens) (P43354 whole entry, looked up, the tested form may be a part): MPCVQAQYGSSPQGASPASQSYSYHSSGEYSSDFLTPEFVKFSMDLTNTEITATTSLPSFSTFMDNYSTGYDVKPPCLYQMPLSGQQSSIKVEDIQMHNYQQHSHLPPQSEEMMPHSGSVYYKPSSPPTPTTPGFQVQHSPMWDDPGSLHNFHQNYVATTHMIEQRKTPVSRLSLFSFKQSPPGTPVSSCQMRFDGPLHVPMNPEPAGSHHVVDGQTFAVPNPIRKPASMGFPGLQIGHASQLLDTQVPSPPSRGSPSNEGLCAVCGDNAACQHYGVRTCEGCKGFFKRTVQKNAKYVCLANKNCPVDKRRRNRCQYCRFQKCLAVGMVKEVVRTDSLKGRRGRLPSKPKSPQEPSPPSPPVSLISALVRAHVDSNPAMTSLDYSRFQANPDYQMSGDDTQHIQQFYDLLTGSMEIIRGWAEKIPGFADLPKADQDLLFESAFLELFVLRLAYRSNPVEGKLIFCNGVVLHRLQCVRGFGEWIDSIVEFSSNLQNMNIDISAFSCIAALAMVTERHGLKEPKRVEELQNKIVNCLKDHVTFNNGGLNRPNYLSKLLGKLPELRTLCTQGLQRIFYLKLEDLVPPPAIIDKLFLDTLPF
In short: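 Transient transfection of HepG2, human liver cells, with multiple GAL4-UAS reporter transcription units. Cells dosed 24 h, RNA isolated, reverse-transcribed, PCR-amplified, FAM-labelled, HpaI-digested, sized by capillary electrophoresis. DMSO served as negative control.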

[7] = target: Nuclear respiratory factor 1 (Homo sapiens) (UniProt Q16656); test: ATG_NRF1_CIS: Attagene CIS-FACTORIAL HepG2 Assay for human Nuclear Respiratory Factor 1 (NRF1) Orphan Gene (AID 2282987); settings: HepG2 NRF1 cis-element reporter, Attagene multiplex; actives raise or lower the signal
Chain of Nuclear respiratory factor 1 (Homo sapiens) (Q16656 whole entry, looked up): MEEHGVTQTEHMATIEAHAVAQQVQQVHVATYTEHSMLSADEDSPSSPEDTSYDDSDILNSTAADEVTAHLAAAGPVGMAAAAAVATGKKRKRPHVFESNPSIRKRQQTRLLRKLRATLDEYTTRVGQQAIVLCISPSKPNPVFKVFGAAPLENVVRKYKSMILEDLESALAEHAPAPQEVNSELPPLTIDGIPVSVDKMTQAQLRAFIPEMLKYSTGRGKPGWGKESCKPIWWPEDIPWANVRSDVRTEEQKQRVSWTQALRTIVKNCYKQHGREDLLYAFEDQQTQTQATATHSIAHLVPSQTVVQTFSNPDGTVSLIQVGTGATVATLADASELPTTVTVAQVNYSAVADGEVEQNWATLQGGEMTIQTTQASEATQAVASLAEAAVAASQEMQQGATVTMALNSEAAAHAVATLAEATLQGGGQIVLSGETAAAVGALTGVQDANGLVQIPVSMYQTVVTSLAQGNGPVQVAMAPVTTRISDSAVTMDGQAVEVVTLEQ
In short: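 Transcriptional reporter readout, one component of a 52-endpoint multiplexed HepG2 panel. Exposure 24 h; mRNA detected via RT-PCR and fluorescent capillary electrophoresis; fitting in both directions against DMSO.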

[8] = ATG_NFI_CIS: Attagene CIS-FACTORIAL HepG2 Assay for human Nuclear Factor I (NFI) (AID 2282989); settings: HepG2 cis-regulatory reporter, NFI response element transcription; actives raise or lower the signal
In short: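 Reporter transcription driven by endogenous transcription factors in HepG2 cells; 24 h treatment. Quantitation by labelled RT-PCR fragments on capillary electrophoresis, gain- or loss-of-signal relative to DMSO.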

[9] = target: Myc proto-oncogene protein (Homo sapiens) (UniProt P01106); test: ATG_Myc_CIS: Attagene CIS-FACTORIAL HepG2 Assay for human Myelocytomatosis (Myc) Proto-Oncogene Transcription Factor (AID 2282990); settings: HepG2, Attagene cis-reporter transcription factor activity; actives raise or lower the signal
Chain of Myc proto-oncogene protein (Homo sapiens) (P01106 whole entry, looked up, the tested form may be a part): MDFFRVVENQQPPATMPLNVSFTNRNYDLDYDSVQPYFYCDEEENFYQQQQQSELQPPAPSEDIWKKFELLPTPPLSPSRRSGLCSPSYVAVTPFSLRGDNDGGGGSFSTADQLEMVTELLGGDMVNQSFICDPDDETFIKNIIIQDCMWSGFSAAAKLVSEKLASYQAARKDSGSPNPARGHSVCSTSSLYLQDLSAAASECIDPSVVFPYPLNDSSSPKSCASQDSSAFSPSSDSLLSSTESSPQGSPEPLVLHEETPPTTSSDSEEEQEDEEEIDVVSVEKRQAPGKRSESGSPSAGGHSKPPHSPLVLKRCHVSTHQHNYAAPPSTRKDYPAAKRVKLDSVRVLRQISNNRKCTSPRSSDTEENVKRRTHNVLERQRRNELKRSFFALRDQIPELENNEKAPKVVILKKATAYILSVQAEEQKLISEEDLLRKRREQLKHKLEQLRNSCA
In short: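 After 24 h chemical treatment of HepG2 cells carrying multiplexed cis-regulated reporter constructs, reporter transcripts quantified by RT-PCR and capillary electrophoresis of fluorescent fragments. Gain or loss fitted against DMSO baseline.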

[10] = ATG_NRF2_ARE_CIS: Attagene CIS-FACTORIAL HepG2 Assay for human Nuclear Factor Erythroid 2 Related Factor 2 (NFR2) response to Antioxidant Response Elements (ARE) (AID 2282992); settings: HepG2 Attagene ARE/NRF2 reporter, transcription factor activity; actives raise or lower the signal;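 for AC50: reporter mRNA level measured by RT-PCR and capillary electrophoresis fluorescence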
In short: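 Transient MRTU transfection of HepG2; 24 h compound exposure; TriZol RNA, RT with oligo(dT), PCR, 6-FAM primer extension, HpaI cut, CE. Bidirectional fit vs DMSO.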

[11] = target: Cellular tumor antigen p53 (Homo sapiens) (UniProt P04637); test: ATG_p53_CIS: Attagene CIS-FACTORIAL HepG2 Assay for human p53 Transcription Factor (AID 2282994); settings: HepG2 p53 cis-element reporter, Attagene mRNA; actives raise or lower the signal
Chain of Cellular tumor antigen p53 (Homo sapiens) (P04637 whole entry, looked up): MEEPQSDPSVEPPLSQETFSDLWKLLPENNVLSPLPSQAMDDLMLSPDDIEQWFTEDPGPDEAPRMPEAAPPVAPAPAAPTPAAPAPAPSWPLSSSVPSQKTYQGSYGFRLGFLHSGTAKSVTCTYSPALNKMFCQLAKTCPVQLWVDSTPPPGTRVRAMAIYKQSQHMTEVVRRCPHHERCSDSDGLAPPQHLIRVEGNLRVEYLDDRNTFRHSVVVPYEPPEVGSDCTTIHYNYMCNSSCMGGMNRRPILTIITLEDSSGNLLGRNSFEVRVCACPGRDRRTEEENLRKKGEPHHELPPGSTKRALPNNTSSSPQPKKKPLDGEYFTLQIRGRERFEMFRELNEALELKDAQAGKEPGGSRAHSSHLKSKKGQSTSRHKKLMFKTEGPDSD
In short: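 HepG2, transient MRTU transfection (cis promoter elements, endogenous TFs); 24 h dosing; RNA isolation, RT-PCR, 6-FAM primer extension, HpaI digest, CE fluorescence; bidirectional fit vs DMSO.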

[12] = BSK_3C_TissueFactor: BioMAP Diversity Plus: 3C Assay for Tissue Factor Biomarker Activity (AID 2282997); settings: BioMAP 3C HUVEC, tissue factor biomarker readout; actives raise or lower the signal
In short: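 ELISA read-out of Tissue Factor levels on human umbilical vein endothelium collected 24 h after chemical dosing. Gain or loss of signal was fitted relative to DMSO.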

[13] = BSK_3C_uPAR: BioMAP Diversity Plus: 3C Assay for Urokinase-type plasminogen activator receptor (uPAR) Biomarker Activity (AID 2282998); settings: BioMAP 3C HUVEC, uPAR biomarker ELISA; actives raise or lower the signal
In short: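 Readout: ELISA for surface uPAR. System: human umbilical vein endothelial primary cells, 24 h after chemical exposure. Analysis: bidirectional fit, DMSO baseline.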

[14] = BSK_3C_VCAM1: BioMAP Diversity Plus: 3C Assay for Vascular cell adhesion molecule 1 (VCAM1) Biomarker Activity (AID 2282999); settings: BioMAP 3C HUVEC, VCAM1 ELISA, cytokine-stimulated; actives raise or lower the signal
In short: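 Endothelial cells from human umbilical vein are treated with test chemical. At 24 h, VCAM-1 is measured by ELISA, and responses in either direction are fitted relative to DMSO.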

[15] = BSK_4H_Eotaxin3: BioMAP Diversity Plus: 4H Assay for Eotaxin 3 Biomarker Activity (AID 2283000); settings: primary human endothelial cells (HUVEC); actives raise or lower the signal
In short: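 Chemicals were added to human umbilical vein endothelium cultures, and Eotaxin-3 was quantified by ELISA at 24 h. Values were derived by bidirectional fitting with DMSO serving as negative control and activity baseline.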

[16] = target: Glucocorticoid receptor (Homo sapiens) (UniProt P04150); test: ATG_GR_TRANS: Attagene TRANS-FACTORIAL HepG2 Assay for human Glucocorticoid Receptor (GR) (AID 2282978; active = hit-call score of the fitted dose curve at least 0.9, where 1 is the maximum;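 note: activators score as hits since higher reporter transcript over DMSO is fitted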); settings: HepG2 Attagene TRANS GR reporter, mRNA transcription
Chain of Glucocorticoid receptor (Homo sapiens) (P04150 whole entry, looked up, the tested form may be a part): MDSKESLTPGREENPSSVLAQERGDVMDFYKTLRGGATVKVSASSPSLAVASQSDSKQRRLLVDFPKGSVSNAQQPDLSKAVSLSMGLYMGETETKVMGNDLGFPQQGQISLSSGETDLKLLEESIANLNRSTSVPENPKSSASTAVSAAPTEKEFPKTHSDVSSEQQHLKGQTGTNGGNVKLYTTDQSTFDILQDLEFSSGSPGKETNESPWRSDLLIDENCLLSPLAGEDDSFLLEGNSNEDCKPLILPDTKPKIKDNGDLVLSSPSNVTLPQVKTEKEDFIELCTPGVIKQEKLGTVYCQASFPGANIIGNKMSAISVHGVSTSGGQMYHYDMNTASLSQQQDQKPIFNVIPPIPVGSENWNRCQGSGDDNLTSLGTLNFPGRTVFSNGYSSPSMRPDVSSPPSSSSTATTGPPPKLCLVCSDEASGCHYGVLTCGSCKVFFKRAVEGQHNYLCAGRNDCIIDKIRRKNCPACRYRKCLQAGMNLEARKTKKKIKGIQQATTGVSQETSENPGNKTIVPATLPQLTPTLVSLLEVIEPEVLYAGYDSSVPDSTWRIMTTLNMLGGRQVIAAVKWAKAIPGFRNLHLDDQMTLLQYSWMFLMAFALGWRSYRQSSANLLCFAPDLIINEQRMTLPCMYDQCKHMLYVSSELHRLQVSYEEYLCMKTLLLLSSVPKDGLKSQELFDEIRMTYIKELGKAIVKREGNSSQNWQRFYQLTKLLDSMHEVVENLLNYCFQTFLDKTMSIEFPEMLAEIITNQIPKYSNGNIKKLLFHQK
In short: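 Measurement of GAL4-UAS-driven reporter mRNA in human HepG2 liver cells 24 h post-dosing, using RT-PCR with fluorescent labelling and capillary electrophoresis; the transfected constructs report exogenous NR-GAL4 chimera activity, fitted upward against DMSO.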

[17] = ATG_Oct_MLP_CIS: Attagene CIS-FACTORIAL HepG2 Assay for human Octamer-Binding Transcription Factor (Oct) (AID 2282993); settings: HepG2 Attagene cis-factorial Oct reporter, mRNA; actives raise or lower the signal
In short: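 Transfected HepG2 cells, 24 h treatment. Reporter mRNA quantified by RT-PCR–capillary electrophoresis; bidirectional fitting against DMSO.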

[18] = target: Transcriptional activator Myb (Homo sapiens) (UniProt P10242); test: ATG_Myb_CIS: Attagene CIS-FACTORIAL HepG2 Assay for human Myeloblastosis (Myb) Proto-Oncogene Transcription Factor (AID 2282986); settings: HepG2 Attagene CIS-FACTORIAL Myb reporter transcription; actives raise or lower the signal
Chain of Transcriptional activator Myb (Homo sapiens) (P10242 whole entry, looked up): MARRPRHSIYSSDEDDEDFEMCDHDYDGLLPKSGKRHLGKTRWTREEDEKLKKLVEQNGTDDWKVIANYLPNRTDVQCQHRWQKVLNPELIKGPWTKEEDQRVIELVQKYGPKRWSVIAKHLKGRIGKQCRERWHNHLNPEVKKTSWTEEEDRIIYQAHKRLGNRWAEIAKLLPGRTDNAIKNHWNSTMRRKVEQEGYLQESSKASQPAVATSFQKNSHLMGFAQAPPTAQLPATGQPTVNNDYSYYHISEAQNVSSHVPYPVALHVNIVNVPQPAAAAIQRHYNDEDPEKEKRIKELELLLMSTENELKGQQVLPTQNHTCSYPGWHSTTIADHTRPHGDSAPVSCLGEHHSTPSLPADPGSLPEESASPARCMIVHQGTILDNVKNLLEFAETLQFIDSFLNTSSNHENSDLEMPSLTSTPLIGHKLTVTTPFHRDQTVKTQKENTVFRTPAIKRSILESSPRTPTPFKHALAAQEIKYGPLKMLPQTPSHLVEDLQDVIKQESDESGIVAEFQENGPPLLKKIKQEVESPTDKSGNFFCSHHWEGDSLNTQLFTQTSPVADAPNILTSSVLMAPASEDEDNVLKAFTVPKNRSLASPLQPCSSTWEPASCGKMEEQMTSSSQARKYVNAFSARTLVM
In short: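 Fluorescence signals from capillary electrophoresis of RT-PCR-amplified reporter cDNA give the read-out. Cells: HepG2 transfected with multiple cis-regulated reporter units. Exposure lasts 24 hours; DMSO defines baseline for gain or loss of signal.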

[19] = ATG_NF_kB_CIS: Attagene CIS-FACTORIAL HepG2 Assay for human Nuclear Factor Kappa B (NF-kB) (AID 2282991); settings: HepG2 Attagene cis-factorial NF-kB reporter mRNA; actives raise or lower the signal
In short: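 HepG2, transient multi-reporter transfection, cis promoter elements (endogenous TFs). 24 h exposure. Total RNA → RT → PCR → 6-FAM label → HpaI → CE. Gain/loss vs DMSO.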

Measured: AC50

OCc1c[nH]c2ccccc12
inactive: [1] | [2] | [3] | [4] | [5] | [6] | [7] | [8] | [9] | [11] | [14]
active: [6] 18.8 µM and 14.4 µM | [7] 27.2 µM | [10] 26.6 µM [middle of 5 runs] | [11] 26.8 µM | [12] 0.133 µM | [13] 20 µM | [15] 6.67 µM

OCc1ccccc1
inactive: [16] | [3] | [4] | [5] | [6] | [7] | [8] | [9] | [10] | [17] | [12] | [13] | [14] | [15]
active: [6] 14.2 µM

CCCCC(CC)C(=O)OCCOCCOCCOC(=O)C(CC)CCCC (stereo unspecified)
inactive: [16] | [4] | [6] | [18] | [7] | [8] | [9] | [19] | [10] | [11] | [12] | [13] | [14] | [15]

CC[C@H](C)C(=O)O[C@H]1C[C@H](O)C=C2C=C[C@H](C)[C@H](CC[C@@H](O)C[C@@H](O)CC(=O)O)[C@H]21
inactive: [16] | [3] | [4] | [18] | [7] | [9] | [10] | [17] | [12] | [13] | [14] | [15]

NNC(=O)c1ccncc1
inactive: [16] | [4] | [5] | [7] | [9] | [10] | [17] | [11] | [12] | [13] | [14] | [15]

COCc1nnc(-c2ccc[n+]([O-])c2)n1-c1c(Cl)c(Cl)cc2[nH]c(=O)c(=O)[nH]c12
inactive: [1] | [3] | [4] | [7] | [9] | [10] | [17] | [12] | [13] | [14] | [15]

Cc1nccn1-c1ccc(Sc2cccc(C3(C(N)=O)CCOCC3)c2)cc1
inactive: [1] | [3] | [4] | [18] | [7] | [19] | [13] | [14] | [15]
active: [6] 14.3 µM | [9] 2.85 µM | [10] 858 nM | [17] 3.22 µM | [12] 8.83 µM
